Reference: PubChem BioAssay (NCATS)
Unmarked numbers belong to inactive results. Records with an inconclusive call do not appear. Active and inactive are the calls of the source. Unless noted, calls come from the whole dose curve; as a rule, active = well fitted curve in either direction with a large enough effect (not every such curve was filed as active); inconclusive = small, poorly fitted or top-dose-only effect, or another doubt; inactive = flat fitted curve, though single readings scatter.

Legend:
[1] = molecular target: Lysosomal acid glucosylceramidase (Homo sapiens) (UniProt P04062); test: Glucocerebrosidase-p2 (AID 348; in the data active = potency below about 10 µM; note: potency is the fitted concentration of half-maximal effect); details: purified GBA, blue fluorogenic substrate, 40 min
In short: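 Compounds titrated from 0.6 nM upwards against 0.2 nM enzyme in pH 5.9 citric acid/KH2PO4, taurocholate, tween-20; blue fluorogenic substrate 80 uM, 40 min room temperature, stopped and read Ex 365/Em 440 for AC50.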

[2] = AP1 Signaling Pathway (AID 357); details: ME-180 AP-1-bla reporter, EGF-induced, beta-lactamase ratio, 5 h; at 7.69 µM (top of the series) unless noted; note: % is set by controls: 0 for no effect and ±100 for the full control effect
In short: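 AP-1-bla ME-180 cells with beta-lactamase reporter under AP-1 response element, stimulated with EC50 EGF; compounds titrated, 5 hours at 37 degrees Celsius. CCF4 read at 460/530 nm ratio; positive and negative modulators judged by AC50.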

[3] = molecular target: Cytochrome P450 1A2 (Homo sapiens) (UniProt P05177); test: p450-cyp1a2 (AID 410; calls by dose curve; note: potency is the fitted concentration of half-maximal effect;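 for activity change, negative = inhibition: -100% = full effect of reference inhibitor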); details: recombinant CYP1A2, luciferin-ME demethylation, luminescence; series mostly up to 11.4 µM
In short: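 20nM CYP1A2 with 100uM Luciferin-ME (at Km) in 100mM KPO4; compound preincubated 10 min, NADPH regeneration added, 60 min at room temperature. Luciferin quantified by luminescence after detection reagent; normalized to 57 uM furafylline.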

[4] = NFAT Signaling Pathway (AID 444); details: Jurkat NFAT-bla M1, carbachol, beta-lactamase ratio, 5 h; at 7.69 µM (top of the series) unless noted;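 note: carbachol stimulus at about its EC50 of 1 µM final; % is set by controls: 0 for no effect and ±100 for the full control effect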
In short: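 Read-out: CCF4 FRET ratio (460 nm/530 nm) after 1 h RT dye loading, used for %activity and AC50 from titration series. Cells: Jurkat NFAT-β-lactamase/M1 line, treated with compound plus 1 uM carbachol for 5 h, 37 °C.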

[5] = Stat Signaling Pathway (AID 446); details: ME-180 SIE beta-lactamase reporter, IL-6 stimulated, 5 h; at 7.69 µM (top of the series) unless noted;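 note: ME-180 cervical cancer cells given 40 pM IL-6 alongside compound; SIE-controlled beta-lactamase reporter measured as 460/530 nm FRET emission ratio; % is set by controls: 0 for no effect and ±100 for the full control effect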
In short: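 ME-180 cells carrying a SIE-driven beta-lactamase reporter are stimulated with 40 pM IL-6 for 5 h at 37C in the presence of compound. The 460/530 nm FRET substrate ratio is read after 2.5 h at RT. Data are normalised to 300 pM IL-6 and to 125 nM JAK inhibitor controls.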

[6] = molecular target: Glucocorticoid receptor (Homo sapiens) (UniProt P04150); test: GR-GFP Redistribution (AID 450;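 active = compounds whose dose series gives a full or clear partial fitted curve of increased nuclear translocation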; note: potency is the fitted concentration of half-maximal effect); details: U2OS GR-GFP nuclear translocation, laser cytometry, 2 h
[7] = molecular target: Glucocorticoid receptor (Homo sapiens) (UniProt P04150); test: GR-EFC Redistribution (AID 451; calls by dose curve; note: potency is the fitted concentration of half-maximal effect); details: CHO-K1 GR-EFC translocation, beta-gal luminescence, 2 h
In short: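 Translocation of GR-ED fusion to nuclear EA restores b-gal, read by luminescence after 1 h room-temperature detection. Engineered CHO-K1 biosensor cells, 1,000/well, exposed 2 h at 37 C to titrations up to 46 uM final.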

[8] = molecular target: 3',5'-cyclic-AMP phosphodiesterase 4B (Homo sapiens) (UniProt Q07343); test: qHTS Assay for Inhibitors of PDE-IV (AID 607; active = well fitted activation curve with a large enough effect in the main read-out, with a control signal flat, not every such curve was filed as active; note: % of control where 0% means no effect); details: HEK293 ACTOne CNG channel cells, membrane potential fluorescence; series mostly up to 22.9 µM
In short: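 HEK293 ACTOne cells with CNG channel (1000/well), endogenous PDE4; membrane potential dye, compounds up to 22.9 uM final. Fluorescence Ex 535/Em 590; RO 20-1724 (100 uM final) as reference.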

[9] = qHTS Assay for Identification of Small Molecule Agonists for Hypoxia Response Element Signaling Pathway (AID 914; active = well fitted activation curve with a large enough effect in the signal ratio, with a control signal flat, not every such curve was filed as active; the % refers to the signal ratio; note: % of control where 0% means no effect); details: ME-180 (cervical carcinoma) HRE-bla reporter, beta-lactamase ratio, CoCl2, 17 h; hits give high values
In short: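 AC50 values come from titration-series %Activity, taken as the 460/530nm ratio of CCF4 fluorescence (excitation 405nm). CellSensor HRE-bla ME-180 cells were treated 17 hours at 37 C with compound plus an EC50 level of CoCl2.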

[10] = molecular target: Mitogen-activated protein kinase 10 (Mus musculus) (UniProt Q61831); test: JNK3 AlphaScreen Assay (AID 530); details: JNK3 lysate, c-Jun phosphorylation; series mostly up to 57.1 µM;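 note: kinase came from lysate of stimulated human HepG2 cells; signal reports phosphorylation of biotinylated GST-cJun 1-79 at Ser73 with 10 µM ATP; % is set by controls: 0 for no effect and ±100 for the full control effect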
In short: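 Compound titrations were preincubated 15 minutes at room temperature with substrate, antibody and pre-activated JNK3-containing HepG2 lysate. Reactions were started with 10 uM ATP and stopped with EDTA-containing bead buffer for AlphaScreen detection.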

[11] = molecular target: Tyrosyl-DNA phosphodiesterase 1 (Homo sapiens) (UniProt Q9NUW8); test: Confirmation Assay for Inhibitors of Tyrosyl-DNA Phosphodiesterase (TDP1) (AID 489007; active = well fitted curve in the direction sought with a large enough effect; an effect the other way counts as inactive or inconclusive; note: potency is the fitted concentration of half-maximal effect; nearly all actives have a fitted effect of over 40% in size); details: recombinant human TDP1 enzymatic activity, dose-response
In short: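 Recombinant human Tdp1 (1 nM final), expressed in E. coli, preincubated 15 min with compound. Then 15 nM 5'-biotin/3'-phosphotyrosine-FITC DNA substrate added for 5 min at room temperature. AlphaScreen beads (10 ug/ml) added for 10 min; cleavage gives signal loss.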

[12] = molecular target: Cytochrome P450 2C19 (Homo sapiens) (UniProt P33261); test: qHTS Assay for Inhibitors and Substrates of Cytochrome P450 2C19 (AID 899; active = well fitted curve in the direction sought with a large enough effect; an effect the other way counts as inactive or inconclusive; note: potency is the fitted concentration of half-maximal effect; nearly all actives have a fitted effect of over 60% in size); details: recombinant CYP2C19, luciferin-H EGE luminescence; series mostly up to 11.4 µM
In short: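 Reactions contain 5nM enzyme, 10uM Luciferin-H EGE (KM) and 50mM KPO4; compound preincubates 10 min at 37C, NADPH regeneration starts turnover for 60 min. Luminescence after detection reagent gives activity.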

Chain of Lysosomal acid glucosylceramidase (Homo sapiens) (P04062 whole entry, looked up): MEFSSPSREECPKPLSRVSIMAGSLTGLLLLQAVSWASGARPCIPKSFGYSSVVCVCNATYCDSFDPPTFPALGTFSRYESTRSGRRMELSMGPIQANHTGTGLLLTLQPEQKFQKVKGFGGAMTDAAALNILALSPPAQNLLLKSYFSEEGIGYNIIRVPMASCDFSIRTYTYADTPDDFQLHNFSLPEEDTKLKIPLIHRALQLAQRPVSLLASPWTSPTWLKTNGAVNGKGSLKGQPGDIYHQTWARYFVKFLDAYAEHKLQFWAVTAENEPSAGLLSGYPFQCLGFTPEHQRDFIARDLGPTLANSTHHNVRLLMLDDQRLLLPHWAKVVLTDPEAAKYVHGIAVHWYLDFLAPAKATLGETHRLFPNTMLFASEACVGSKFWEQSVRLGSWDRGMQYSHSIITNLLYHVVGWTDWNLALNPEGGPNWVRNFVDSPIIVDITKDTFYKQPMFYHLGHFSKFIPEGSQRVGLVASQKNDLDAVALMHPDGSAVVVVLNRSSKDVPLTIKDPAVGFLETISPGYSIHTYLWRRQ
Chain of Glucocorticoid receptor (Homo sapiens) (P04150 whole entry, looked up, the tested form may be a part): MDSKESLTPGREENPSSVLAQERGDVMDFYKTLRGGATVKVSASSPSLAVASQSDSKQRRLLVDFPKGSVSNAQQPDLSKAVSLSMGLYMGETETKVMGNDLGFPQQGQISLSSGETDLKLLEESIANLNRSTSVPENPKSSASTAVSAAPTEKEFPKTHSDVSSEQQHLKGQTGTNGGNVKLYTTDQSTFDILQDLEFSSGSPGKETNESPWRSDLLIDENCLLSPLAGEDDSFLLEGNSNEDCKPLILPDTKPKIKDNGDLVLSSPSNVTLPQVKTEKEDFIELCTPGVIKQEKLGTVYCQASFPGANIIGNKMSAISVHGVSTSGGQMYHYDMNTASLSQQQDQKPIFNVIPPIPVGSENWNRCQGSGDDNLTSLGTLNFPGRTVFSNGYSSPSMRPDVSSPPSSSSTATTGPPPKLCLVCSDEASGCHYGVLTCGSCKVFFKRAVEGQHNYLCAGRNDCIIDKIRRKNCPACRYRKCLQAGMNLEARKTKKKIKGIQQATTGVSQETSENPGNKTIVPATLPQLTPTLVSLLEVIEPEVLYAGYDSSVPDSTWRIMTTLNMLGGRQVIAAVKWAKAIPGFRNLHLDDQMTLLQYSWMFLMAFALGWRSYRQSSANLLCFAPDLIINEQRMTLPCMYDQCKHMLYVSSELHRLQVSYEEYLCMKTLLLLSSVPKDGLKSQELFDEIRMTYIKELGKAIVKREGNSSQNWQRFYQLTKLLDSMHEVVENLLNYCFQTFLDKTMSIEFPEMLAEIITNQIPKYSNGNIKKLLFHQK
Chain of Cytochrome P450 1A2 (Homo sapiens) (P05177 whole entry, looked up): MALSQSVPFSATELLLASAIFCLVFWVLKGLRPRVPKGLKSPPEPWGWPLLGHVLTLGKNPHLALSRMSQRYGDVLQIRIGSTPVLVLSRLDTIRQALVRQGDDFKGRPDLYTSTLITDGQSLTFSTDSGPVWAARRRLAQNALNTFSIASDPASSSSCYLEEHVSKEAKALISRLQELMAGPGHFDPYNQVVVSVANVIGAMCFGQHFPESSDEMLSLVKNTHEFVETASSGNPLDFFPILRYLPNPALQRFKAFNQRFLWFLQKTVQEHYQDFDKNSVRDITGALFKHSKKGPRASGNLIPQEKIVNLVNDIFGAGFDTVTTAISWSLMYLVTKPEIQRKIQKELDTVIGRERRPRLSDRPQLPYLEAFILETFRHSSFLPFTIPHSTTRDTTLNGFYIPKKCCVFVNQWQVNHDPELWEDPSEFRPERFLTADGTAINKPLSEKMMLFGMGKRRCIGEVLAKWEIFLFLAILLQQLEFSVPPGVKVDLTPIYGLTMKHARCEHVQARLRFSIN
Chain of 3',5'-cyclic-AMP phosphodiesterase 4B (Homo sapiens) (Q07343 whole entry, looked up): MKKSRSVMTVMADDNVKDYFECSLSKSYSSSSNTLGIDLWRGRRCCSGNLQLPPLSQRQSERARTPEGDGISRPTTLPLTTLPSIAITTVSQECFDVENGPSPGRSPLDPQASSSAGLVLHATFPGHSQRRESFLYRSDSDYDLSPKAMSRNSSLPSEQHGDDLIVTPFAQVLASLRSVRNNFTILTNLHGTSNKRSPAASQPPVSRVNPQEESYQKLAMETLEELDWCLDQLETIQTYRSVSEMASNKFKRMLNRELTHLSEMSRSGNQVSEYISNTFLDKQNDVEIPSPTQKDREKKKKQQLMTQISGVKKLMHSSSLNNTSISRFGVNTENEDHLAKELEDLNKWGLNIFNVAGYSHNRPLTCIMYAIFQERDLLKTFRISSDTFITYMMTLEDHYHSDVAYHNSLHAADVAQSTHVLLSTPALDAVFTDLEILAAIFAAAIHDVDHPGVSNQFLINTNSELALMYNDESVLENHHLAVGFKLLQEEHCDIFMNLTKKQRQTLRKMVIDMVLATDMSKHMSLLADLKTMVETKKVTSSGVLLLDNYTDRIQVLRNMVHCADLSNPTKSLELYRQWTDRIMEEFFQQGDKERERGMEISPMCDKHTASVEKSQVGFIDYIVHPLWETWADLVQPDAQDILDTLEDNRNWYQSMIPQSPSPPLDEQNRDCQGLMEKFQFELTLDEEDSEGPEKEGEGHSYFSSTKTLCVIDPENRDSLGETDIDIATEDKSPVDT
Chain of Tyrosyl-DNA phosphodiesterase 1 (Homo sapiens) (Q9NUW8 whole entry, looked up): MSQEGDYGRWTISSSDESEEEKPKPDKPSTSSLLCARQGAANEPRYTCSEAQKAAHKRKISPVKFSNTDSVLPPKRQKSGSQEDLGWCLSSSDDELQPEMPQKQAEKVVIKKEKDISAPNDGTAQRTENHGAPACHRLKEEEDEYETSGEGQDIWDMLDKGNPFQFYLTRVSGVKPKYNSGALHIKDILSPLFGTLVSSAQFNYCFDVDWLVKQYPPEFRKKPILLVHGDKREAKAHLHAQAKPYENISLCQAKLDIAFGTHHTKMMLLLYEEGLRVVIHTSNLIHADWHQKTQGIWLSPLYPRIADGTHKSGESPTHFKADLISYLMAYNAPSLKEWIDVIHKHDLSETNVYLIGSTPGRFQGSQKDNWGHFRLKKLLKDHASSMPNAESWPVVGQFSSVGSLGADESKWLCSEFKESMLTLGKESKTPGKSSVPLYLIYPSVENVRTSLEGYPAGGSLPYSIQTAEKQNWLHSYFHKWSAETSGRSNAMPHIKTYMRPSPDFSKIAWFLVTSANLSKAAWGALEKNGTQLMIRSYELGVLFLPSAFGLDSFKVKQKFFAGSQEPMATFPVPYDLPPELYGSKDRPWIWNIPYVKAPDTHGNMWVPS
Chain of Cytochrome P450 2C19 (Homo sapiens) (P33261 whole entry, looked up): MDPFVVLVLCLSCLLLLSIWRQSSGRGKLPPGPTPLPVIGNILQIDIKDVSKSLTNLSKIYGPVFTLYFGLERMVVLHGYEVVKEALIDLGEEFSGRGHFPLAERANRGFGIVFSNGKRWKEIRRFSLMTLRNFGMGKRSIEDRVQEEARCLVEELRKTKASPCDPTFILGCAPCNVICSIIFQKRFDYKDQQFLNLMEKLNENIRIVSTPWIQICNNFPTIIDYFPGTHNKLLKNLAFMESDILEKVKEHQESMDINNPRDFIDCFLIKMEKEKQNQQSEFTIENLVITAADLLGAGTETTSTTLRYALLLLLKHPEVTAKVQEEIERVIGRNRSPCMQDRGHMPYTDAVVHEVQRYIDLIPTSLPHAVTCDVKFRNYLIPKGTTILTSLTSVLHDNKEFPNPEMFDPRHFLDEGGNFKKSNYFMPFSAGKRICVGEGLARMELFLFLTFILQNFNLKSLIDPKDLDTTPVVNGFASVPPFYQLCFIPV

| Compound | Potency [1] [µM] | activity change, negative = inhibition [2] [%] | activity change, negative = inhibition [3] | activity change, negative = inhibition [4] [%] | activity, negative = inhibition [5] [%] | Potency [6] [µM] | Potency [7] [µM] | outcome [8] | activation [9] [%] | Potency [3] | activity change, negative = inhibition [10] | Potency [11] | Potency [12] |
| --- | --- | --- | --- | --- | --- | --- | --- | --- | --- | --- | --- | --- | --- |
| CC(C)[C@]1(O)[C@@H](OC(=O)c2ccc[nH]2)[C@]2(O)[C@@]3(C)C[C@@]4(O)O[C@@]5([C@H](O)[C@@H](C)CC[C@]35O)[C@]2(O)[C@]41C | > 11.4 | 3.13 | -17.2% [at 2.29 µM] | 3.93 | -4.77 | > 46 | > 9.22 | inactive | 12.8 |  |  |  |  |
| CC(C)CCC1(CCN)C(=O)NC(=O)NC1=O | > 11.4 | 5.02 |  |  | 1.34 | > 46 | > 9.22 | inactive |  | inactive | -0.876% [at 11.4 µM] |  |  |
| O=C(O)CSCC(=O)O | > 11.4 | -1.42 |  |  | 7.17 | > 46 | > 9.22 | inactive |  | inactive | 8.86% [at 11.4 µM] |  |  |
| COc1cc2c3cc1Oc1c(O)c(OC)cc4c1[C@@H](Cc1ccc(cc1)Oc1cc(ccc1O)C[C@H]3N(C)CC2)N(C)CC4 | > 11.4 | 5.28 |  | -11.5 |  |  | > 9.22 | inactive |  | inactive | 4.78% [at 11.4 µM] |  |  |
| O=C1N[C@@]2(CN3CCC2CC3)C(=O)N1CN(Cc1ccccc1)c1ccccc1 | > 11.4 | -6.81 |  |  | -6.68 | > 46 | > 9.22 |  |  | 0.398 µM (active) | 4.81% [at 11.4 µM] |  |  |
| C[C@@H](Cc1ccc(Cl)cc1Cl)NO | > 11.4 | 3.86 |  | -11.6 | -0.402 |  | > 9.22 |  |  | 0.251 µM (active) | 2.58% [at 11.4 µM] |  |  |
| O=P(O)(O)c1ccccc1 (tested in a mixture with another compound) | > 11.4 | 2.76 |  | 5.01 | -0.661 |  |  | inactive |  | inactive | 6.51% [at 11.4 µM] |  |  |
| CN(C)CS/C(N)=N/[C@H](O)C(Cl)(Cl)Cl | > 11.4 | 1.46 | 4.1% [at 2.29 µM] | 23.1 | 3.46 |  | > 9.22 | inactive | 7.72 |  |  |  |  |
| NCCCN1CCN(c2ccccc2)CC1 | > 11.4 | 2.17 |  | -2.83 | 5.73 | > 46 | > 9.22 | inactive |  | inactive |  |  |  |
| C[n+]1c(/C=C\c2ccc(O)c3ncccc23)[se]c2ccccc21 | > 11.4 | -7.45 | -22.7% [at 2.29 µM] |  | 13 | > 46 | > 9.22 |  |  |  | -13.6% [at 11.4 µM] |  |  |
| C[C@H](CN(C)C)C(C#N)(c1ccccc1)c1ccccc1 | > 11.4 | 0.906 | -3.4% [at 2.29 µM] |  | 4.38 | > 46 | > 9.22 | inactive |  |  | 6.57% [at 11.4 µM] |  |  |
| c1ccc2c([C@@H]3CCN(CCN4CCOCC4)C3)c[nH]c2c1 | > 11.4 | -11.8 |  |  | 0.702 | > 46 | > 9.22 | inactive |  | inactive | 3.19% [at 11.4 µM] |  |  |
| O=P(O)(O)CCP(=O)(O)O | > 11.4 | -10.9 |  |  | 11.8 | > 46 | > 9.22 |  |  | inactive | -1.32% [at 11.4 µM] |  |  |
| O=[N+]([O-])c1cc(-c2ccc([As](=O)(O)O)cc2)ccc1[As](=O)(O)O | > 11.4 | 3.12 | -10.9% [at 2.29 µM] |  | 1.81 | > 46 | > 9.22 | inactive | 1.51 |  | 2.81% [at 11.4 µM] | 89.1 µM (active) |  |
| CCOC(=O)[C@@H]1[C@@H]2c3ccccc3-c3ccccc3[C@H]2C[C@H]1O | > 11.4 | -11.4 |  | 2.27 |  | > 46 | > 9.22 |  |  | 0.631 µM (active) | -2.11% [at 11.4 µM] |  | 2 µM (active) |
| CC(=O)O/C(=C1/C[C@H]2[C@@H]3CC=C4C[C@@H](OC(C)=O)CC[C@]4(C)[C@@H]3CC[C@]2(C)C1=O)C(F)(F)F | > 11.4 | -23.8 |  |  | -16.9 | > 46 | > 9.22 | inactive |  | 5.01 µM (active) | -0.565% [at 11.4 µM] |  |  |
